Most compounds without a hit are left out; they make up all but 4.1% or so of the library.
Gli-Sufu block = Gli-Sufu pathway antagonism. Sufu-KO-LIGHT fibroblasts, Gli luciferase reporter luminescence. inhibition, % at 5 µM. actives 0.74% (n = 340,000);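 active means inhibition above about 55%, limit read from the data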;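 further: 0% = DMSO-treated cells and 100% = wells with medium but no cells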
aSyn 5UTR inh = 5' untranslated region of α-synuclein, MLPCN primary screen; alpha-synuclein 5'UTR reporter, inhibitor activity; inhibition, % (tested at 7.5 µM); actives 0.82% (n = 300,000); in the data active means inhibition above about 60%;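 further: H4 neuroglioblastoma cells stably carrying SNCA 5'UTR luciferase fusion; 0% = DMSO wells and 100% = positive control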
KLF5 inhibitor = inhibitors of KLF5 expression | actives 0.23% (n = 290,000) | AID 1700 | inhibition, % at 5 µM | DLD-1 KLF5 promoter-luciferase reporter, luminescence;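 active means inhibition above a per-plate limit of that plate's mean compound inhibition plus 3 SD, cut at about 60% in these data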;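 further: 0% = DMSO wells and 100% = LY294002 at 200 µM; higher means less KLF5 promoter-driven luciferase light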
697 NFkB inh = lowers PMA/ionomycin-induced NF-kB signal in 697 B cells. 697 B-cell NF-kB luciferase reporter, 16 h. inhibition, % at 4 µM. actives 0.33% (n = 330,000); in the data active means inhibition above about 35%
Jurkat NFkB inh = lowers PMA/ionomycin-induced NF-kB signal in Jurkat cells; inhibition, % at 4 µM; AID 435003; PMA/ionomycin-induced NF-kB luciferase reporter, luminescence; actives 0.53% (n = 330,000); in the data active means inhibition above about 50%
Mdm2-MdmX inh = disrupts the human Mdm2-MdmX interaction. O15151+Q00987. SaOS-2 split-luciferase Mdm2/MdmX complementation, luminescence. inhibition, % at 8 µM. actives 3% (n = 330,000). AID 485346;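 active means inhibition of at least 50% at 8 µM in the primary screen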
Jurkat NFkB conf = inhibitors of the PMA/ionomycin-induced NF-kB reporter in Jurkat cells, retest; shares compounds with Jurkat NFkB inh; Jurkat NF-kB luciferase, 16 h; inhibition, % at 4 µM; actives 27% (n = 2,700);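 active means inhibition reaching about 45% at 4 µM in either replicate, limit read from the data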;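 further: plate controls were PMA/ionomycin stimulated DMSO wells for no effect and unstimulated DMSO wells for full effect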
697 NFkB conf = inhibitors of the PMA/ionomycin-induced NF-kB reporter in 697 B cells, retest; shares compounds with 697 NFkB inh; actives 35% (n = 2,000); AID 449746; inhibition, % at 4 µM; 697 B-cell NF-kB luciferase, 16 h; in the data active means inhibition mostly above about 28%, no sharp cut-off; inactive means mostly below about 22%
Mdm2-MdmX conf = confirmation of human Mdm2/MdmX interaction inhibitors | shares compounds with Mdm2-MdmX inh | Mdm2-MdmX binding, luminescent assay | inhibition, % at 8 µM | actives 55% (n = 10,000); in the data active means inhibition above about 40%
FLuc counter = full-length luciferase inhibition in Mdm2/MdmX counter-screen | actives 77% (n = 6,200) | shares compounds with Mdm2-MdmX inh | SaOS-2 full-length luciferase counterscreen, luminescence | inhibition, % at 8 µM;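 active means mean inhibition at 8 µM reaching about 37%, which flags the compound as non-specific, limit read from the data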;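 further: p53-null SaOS-2 cells with luciferase driven by a doxycycline-inducible promoter; compound on cells about two nights before reading with doxycycline added after day one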
Active calls of the source: *; i = inactive; . = not tested or not shown.

SMILES | Gli-Sufu block | aSyn 5UTR inh | KLF5 inhibitor | 697 NFkB inh | Jurkat NFkB inh | Mdm2-MdmX inh | Jurkat NFkB conf | Mdm2-MdmX conf | FLuc counter | others
CCn1c(SCC(=O)N/N=C/c2ccc(C)s2)nc2ccccc21 | -9 | -53 | -5 | -46 | 53* | 58* | 22 | 61* | 59*
CCOC(=O)c1c(NC(=O)Nc2ccc(Cl)cc2)sc(C)c1C | 1 | -16 | -15 | -9 | -10 | 38 | . | . | .
CC(C)Cc1ccc(C(C)C(N)=NCCc2ccccc2)cc1 (stereo not given) | 14 | -75 | -9 | -25 | 50* | 81* | 1 | 72* | 48*
c1ccc(-c2cccc(-c3ccccn3)n2)nc1 | 85* | 77* | 53 | -5 | 92* | 66* | 83* | 79* | 18
N#CC(CC(=O)c1ccc(F)cc1)c1ccc2c(c1)OCO2 (stereo not given) | -3 | 11 | 11 | 6 | -3 | -8 | . | . | .
COc1ccc(-n2c(SCC(N)=O)nnc2-c2ccc(NS(=O)(=O)c3ccc(C)cc3)cc2)cc1 | 4 | -7 | -13 | -14 | -5 | 4 | . | . | .
COc1ccc(-c2coc3cc(O)ccc3c2=O)cc1OC | -24 | -66 | -47 | -42 | 2 | -1 | . | . | .
CC(C)(C)OC(=O)C[C@@H]1C/C=C\C[C@@H](CC(=O)N(CCO)Cc2ccccc2)C(=O)N2CCC[C@@H]2COC1=O | -1 | . | . | 0 | 5 | 13 | . | . | .
Cc1onc(-c2ccccc2)c1C(=O)OCCOc1cccc(Cl)c1 | -8 | -70 | -24 | -15 | 52* | 52* | 13 | 62* | 64*
CC(C)c1cc(C(=O)Nc2cccc(Cl)c2)no1 | -49 | . | -116 | -141 | -232 | -145 | -91 | . | .
COc1cccc(N=Nc2ccc3ccccc3c2O)c1 | -34 | 22 | -57 | i | -197 | -158 | -112 | . | . | 697 NFkB conf=-295
COc1ccccc1-c1nnc(Nc2nc3c(OC)cccc3s2)o1 | 89* | 81* | 59 | -110 | 88* | 59* | 34 | 68* | 72*
Cc1csc2sc(-c3ccnc(SCC(=O)NCc4ccccc4)n3)c(C)c12 | -3 | 15 | 52 | -42 | 69* | 56* | 42 | 59* | 86*
C/C(=N\Nc1ccc(C(=O)O)cc1)c1ccc(Cl)s1 | -72 | -87 | -130 | -299 | -100 | -50 | . | . | . | 697 NFkB conf=-268
CCOC(=O)N/N=C/c1ccc(N(CC)CC)cc1O | -38 | -432 | -32 | -65 | 38 | 19 | . | . | .
COc1ccc(NC(=O)c2nc(S(=O)(=O)Cc3cccc(C)c3)ncc2Cl)c(OC)c1 | 1 | 82* | 24 | -243 | 54* | 85* | 0 | 70* | 23
Cc1cc(C)cc(C(=O)N2CC(=O)Nc3ccccc32)c1 | . | 110* | 48 | 9 | 60* | 58* | 56* | 60* | 77*
O=C(NNC(=O)C12CC3CC(CC(C3)C1)C2)c1ccccn1 | 2 | -50 | 39 | 23 | 72* | 54* | 23 | 54* | 51*
CCCCN1C(=O)C(C(=O)OCc2ccccc2)CC2=C1CCCC2=O (stereo not given) | 6 | . | . | . | . | . | . | . | .
Cc1cc(NC(=O)CSc2nc3c(sc4ccccc43)c(=O)n2CCCN2CCOCC2)n[nH]1 | -77 | -17 | 37 | 38* | 59* | 70* | 59* | 82* | 125* | 697 NFkB conf=27
COC(=O)C1CCc2c(ccc3c2CCCC3)C1=O (stereo not given) | -9 | . | . | . | . | . | . | . | .
Cc1ccc(O)c(N=Nc2nccs2)c1 | 17 | . | . | -82 | 59* | 75* | 79* | 64* | 23
CCOc1ccc(Br)cc1/C(C)=N\NC1=NCCN1 | 5 | 5 | -34 | -28 | 70* | 70* | 26 | 55* | 56*
COc1ccc2nc3oc(C(=O)NC4CCN(Cc5ccccc5)CC4)cc3cc2c1 | 10 | . | -2 | -38 | 63* | 98* | 22 | 91* | 20
C#CC(=O)N(c1cc(OC)ccc1OC)C(C(=O)NC1CCCC1)c1cccs1 (stereo not given) | 86* | 25 | 32 | 99* | 95* | 100* | 85* | 100* | 52* | 697 NFkB conf=105*
SMILES | Gli-Sufu block | aSyn 5UTR inh | KLF5 inhibitor | 697 NFkB inh | Jurkat NFkB inh | Mdm2-MdmX inh | Jurkat NFkB conf | Mdm2-MdmX conf | FLuc counter | others
COc1ccc(/C=C/C(=O)c2cc(F)ccc2OC(=O)c2ccccc2C)cc1OC | 42 | 82* | 68* | -98 | 60* | 61* | 9 | 66* | 117*
CCSc1nc2ccccc2n1C(=O)/C=C\c1ccc(OC)c(OC)c1 | 0 | -112 | -32 | -136 | 53* | 100* | 42 | 100* | 52*
Cc1ccc(C(=O)OCC(=O)c2ccccc2)cc1 | -123 | -85 | -217 | -120 | -169 | -65 | -63 | . | .
COc1ccc(OC)c(-c2nnc3n2N=C(c2ccc(OC)c(OC4CCCC4)c2)CS3)c1 | 51 | . | . | 11 | 79* | 84* | 63* | 75* | 66*
Cc1cccc(N2CCN(S(=O)(=O)c3cc(-c4cc(C)no4)ccc3C)CC2C)c1 (stereo not given) | 15 | 11 | 30 | -26 | 64* | 50* | 32 | 54* | 38*
CC[C@]12c3[nH]c4ccc(Cl)cc4c3CCN1C(=O)[C@@H](CC(=O)NCc1ccc(OC)c(OC)c1)C[C@@H]2C(=O)N1CCN(C(=O)C2CC2)CC1 | 2 | . | . | 16 | . | 13 | . | . | .
Cc1ccc2oc(/N=C(\N)NC(=O)C(C)(C)C)nc2c1 | 75* | 96* | 44 | -44 | 60* | 87* | 87* | 94* | 32
C/C(=N\NC(=O)Cc1ccc(Cl)cc1)c1ccc(F)cc1 | -2 | 7 | -12 | -2 | -1 | 4 | . | . | .
Cc1cc(C)n(-c2nc3ccccc3nc2Nc2ccc3c(c2)OCO3)n1 | 1 | 1 | -10 | 2 | 1 | 4 | . | . | .
N=c1c2c(-c3ccccc3)c(-c3ccccc3)n(Cc3ccco3)c2ncn1CCCO | 19 | -30 | 29 | -16 | 56* | 61* | 19 | 38 | 59*
C=C1C(O)[C@@H]2O[C@]3(CC[C@H](/C=C/C(C)[C@@H]4CC(C)=CC5(O[C@H](C[C@@](C)(O)CO)CCC5O)O4)O3)CC[C@H]2O[C@@H]1C(O)CC(C)[C@H]1OC2(CCCCO2)CCC1C (stereo not given in full) | 63* | . | . | -405 | 92* | 88* | 78* | 90* | 33 | 697 NFkB conf=-170
CCCCCc1ccc(OCCCC[n+]2ccc(C)cc2)c(CCCCC)c1 | 86* | . | 13 | 34 | 54* | 96* | 54* | 86* | 55*
